TMEM16A inh = TMEM16A chloride channel inhibitors, primary screen, cell-based, HTS; HEK293 TMEM16A/YFP iodide influx fluorescence, ionomycin; 310,000 tested, 1.2% active; normalized B-score (activity score, 25-100; higher = stronger inhibition) at 10 µM; AID 588511, 2011;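 active means ratio plate-corrected score three or more library SD toward inhibition, starting fluorescence score within five deviations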;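 further: score derived from kinetic fluorescence span divided by baseline fluorescence per well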
Kir21 inh = inhibitors of mouse Kir2.1 inward-rectifier potassium channel | Inward rectifier potassium channel 2 (Mus musculus), P35561 | HEK293-Kir2.1, FluxOR thallium flux fluorescence; stronger effect = lower value | B-score at 10 µM | 310,000 tested, 0.85% active | AID 1672, 2009;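 active means fluorescence ratio B-score at or below minus 3 SD of library scores, with starting-brightness B-score within 2 SD, cut at about -4.2 in these data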;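 further: channel flux triggered by added potassium and thallium sulfate stimulus; B-score of peak minus minimum fluorescence over baseline after thallium stimulus; more negative B-score means stronger Kir2.1 block with less thallium influx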
CHT PAM = CHT positive allosteric modulators, primary screen, cell-based, membrane potential dye, choline EC20; CHT-expressing cells; stronger effect = higher value; LV-AA mutant CHT in HEK293 cells; 310,000 tested, 0.49% active; High affinity choline transporter 1 (Homo sapiens), Q9GZV3; AID 488977, 2010; B-score at 10 µM;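 active means initial fluorescence not abnormally high and integrated response B-score, plate-corrected, over 3 SD above library mean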
Rce1 inh = yeast Rce1p protease inhibitors, primary screen, biochemical, fluorescence, cell-free homogeneous; AID 2563, 2010; 290,000 tested, 0.27% active; calls only; CAAX prenyl protease 2 (Saccharomyces cerevisiae (strain ATCC 204508 / S288c)), Q03530; yeast membranes, quenched prenylated peptide cleavage fluorescence;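 active means fall in fluorescence gain of 50% or more versus controls, with final raw signal at or below 3038400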;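 further: plate controls were neutral control wells for no effect and wells lacking membranes for full effect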
Target sequence (Q03530 whole entry, looked up): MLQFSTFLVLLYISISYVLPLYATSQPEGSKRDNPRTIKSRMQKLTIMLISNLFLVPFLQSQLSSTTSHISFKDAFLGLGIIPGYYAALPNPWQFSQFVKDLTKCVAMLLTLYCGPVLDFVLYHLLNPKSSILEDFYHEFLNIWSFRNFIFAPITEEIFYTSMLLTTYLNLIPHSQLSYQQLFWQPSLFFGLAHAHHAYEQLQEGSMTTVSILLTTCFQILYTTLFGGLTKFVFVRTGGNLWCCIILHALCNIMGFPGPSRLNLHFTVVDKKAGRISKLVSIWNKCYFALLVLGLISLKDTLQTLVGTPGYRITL
TMEM16A act = TMEM16A chloride channel activators or potentiators, primary screen, cell-based, HTS; HEK293 TMEM16A/YFP-H148Q/I152L, iodide quench fluorescence; stronger effect = lower value; Anoctamin-1 (Mus musculus), Q8BHY3; B-score at 10 µM; 340,000 tested, 0.3% active;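 active means fluorescence-ratio B-score plate-corrected deviation score at least 3 library SD below zero, with starting fluorescence score within 5 deviations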;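 further: channel opened by trigger with iodide after compound preincubation; score built on the fluorescence ratio of max minus min over baseline; more negative score means more quench and so TMEM16A activation or potentiation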
CHT inh = inhibitors of human choline transporter CHT | AID 488975, 2010 | CHT-expressing cells, membrane potential dye, choline response; stronger effect = lower value | B-score at 10 µM | 310,000 tested, 0.86% active;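 active means B-score over 3 SD under the library average, and starting fluorescence ratio not unusually high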;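 further: choline stimulus applied at its EC90 after an EC20 pre-addition; B-score computed on integrated fluorescence ratio after choline addition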
CHT inh conf = CHT inhibitors, confirmation, cell-based, membrane potential dye, duplicate | CHT activity remaining % of control (stronger effect = lower value), % at 10 µM | shares compounds with CHT inh | 2,400 tested, 70% active | AID 493221, 2011 | CHT-expressing cells, choline membrane potential dye; LV-to-AA substituted CHT, HEK293 cells;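 active means choline transporter activity left, mean of duplicates at 10 µM, below buffer-only control mean minus 3 SD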;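 further: depolarization triggered by choline at its EC90 following an EC20 pre-addition; 0% = hemicholinium-3 full block and 100% = buffer-only control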
HEK293 CHT ctr = membrane potential effects in parental HEK293, counter-screen for CHT inhibitor project, cell-based, membrane potential dye; membrane potential ratio readout (active if shifted either direction beyond buffer ±3SD; no single direction) at 10 µM; 2,400 tested, 4% active; choline response; active = decrease or increase beyond buffer ±3SD; shares compounds with CHT inh;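 further: parental cells lack the transporter so any hit is non-specific; ratio is peak minus trough fluorescence over baseline after EC90 choline challenge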
An asterisk follows results filed as active; i = inactive; . = no result given. This is a sample that favours compounds with a hit; in the whole collection about 3.2% have one here.

SMILES	TMEM16A inh	Kir21 inh	CHT PAM	Rce1 inh	TMEM16A act	CHT inh	CHT inh conf	HEK293 CHT ctr
Cn1c(=O)c(Nc2ccc(O)cc2)c2c3c(cccc31)C(=O)c1ccccc1-2	i	1.3	i	i	i	-16*	9.4%*	i
Cc1cccc(NC(=S)N(CCCN(C)C)Cc2cc3cc4c(cc3[nH]c2=O)OCO4)c1	i	1.1	i	i	i	i	.	.
CCS(=O)(=O)c1ccc2oc(SCC(=O)NC3CCCC(C)C3C)nc2c1 (configuration not stated)	i	-0.55	i	i	i	i	.	.
Cn1ncc2c(N3CCC(Cc4ccccc4)CC3)ncnc21	i	0.61	i	i	i	-6.6*	66%*	i
CSC(C(=O)c1cc2ccccc2o1)c1ccccc1 (configuration not stated)	i	-1	i	i	i	i	.	.
Cc1nn(Cc2ccccc2Cl)c(C)c1NC(=O)c1noc2c1CCCCC2	i	-2.2	i	i	i	-5.7*	41%*	i
Cc1cc(C)n2nc(SCc3nnc(SCc4ccccc4)s3)nc2n1	i	-1.4	i	i	i	-6.1*	i	i
CC(C)(C)c1nc2cc(Cl)c([N+](=O)[O-])cc2o1	100*	0.42	i	i	i	-14*	i	i
COc1cc(C(=O)NCC2CCCO2)ccc1OCc1ccccc1Cl (configuration not stated)	i	0.14	i	i	i	i	.	.
COc1ccc2[nH]c(=O)c(CN(Cc3cccs3)C(=S)Nc3ccccc3)cc2c1	i	-1	i	i	.	-5.3*	i	i
Cc1ccc(S(=O)(=O)N(C)CC(=O)NNC(=O)CCS(=O)(=O)c2ccccc2)cc1	.	.	.	.	i	.	.	.
c1ccc(-c2csc3ncnc(-n4cnc5ccccc54)c23)cc1	i	-0.06	i	i	i	i	.	.
Cc1ccccc1CN1CCN(C/C=C/c2ccccc2)CC1	i	0.54	i	i	i	i	.	.
COC(=O)c1nc2ccc(N3CCOCC3)cc2c(C)c1C(=O)OC	i	0.15	i	i	i	-5.7*	i	i
N#C/C(=N\Nc1cccc([N+](=O)[O-])c1)C(=O)c1ccc(Br)cc1	25*	-2.3	i	i	i	-10*	63%*	i
O=C(O)c1ccc(NC(=S)NC(=O)c2cncc(Br)c2)cc1	i	0.31	i	.	i	i	.	.
NC(N)=N/N=C/c1ccc(Cl)c(Cl)c1	i	-5*	i	i	i	-5.4*	41%*	i
CC(=O)Nc1cccc(NC(=O)CN2c3cccc4cccc(c34)S2(=O)=O)c1	.	.	.	.	i	.	.	.
CC(=O)OC1CC(c2cc(C(C)(C)C)c(O)c(C(C)(C)C)c2)=NO1 (configuration not stated)	i	-1.8	i	i	i	i	.	.
CCN1CCCC1Cn1cnc2c([nH]c3ccc(Cl)cc32)c1=O (configuration not stated)	i	-0.2	i	i	i	i	.	.
Cc1ccc(-c2csc3ncnc(-n4cnc5ccccc54)c23)cc1	i	-0.07	i	i	i	-7.5*	24%*	i
COc1ccc(/C=C\C(=O)NCC(=O)N/N=C/c2ccc(O)cc2O)cc1	i	0.3	i	i	i	-5.5*	i	i

Assay outcomes: PubChem, several laboratories
